# Measured values: article PMC7862700, “An all-to-all approach to the identification of sequence-specific readers for epigenetic DNA modifications on cytosine”
# Tests used:
# Experiment in all cases: DAPPL (digital affinity profiling via proximity ligation, sequencing); 10 mM Tris-HCl pH 7.5, 50 mM NaCl, 1 mM DTT, 4% glycerol, room temperature, 30 min; GST-TFs on glutathione beads, 16-mer random dsDNA library, 0.1% formaldehyde crosslink after washing; high values mean tight binding
# FEV = molecular target: T1, FEV (Homo sapiens, UniProt Q99581 1-238); conditions: protein: recombinant; tags: N-terminal GST; dsDNA, one strand shown
# T1 sequence: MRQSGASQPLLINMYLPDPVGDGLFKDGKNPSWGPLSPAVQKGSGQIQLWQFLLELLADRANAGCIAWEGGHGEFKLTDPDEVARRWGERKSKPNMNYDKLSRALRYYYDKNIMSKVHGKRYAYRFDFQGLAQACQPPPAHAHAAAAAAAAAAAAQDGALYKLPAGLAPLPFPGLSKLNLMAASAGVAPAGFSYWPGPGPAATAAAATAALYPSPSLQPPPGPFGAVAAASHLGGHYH
# Procedure, shortened: (§1)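 Human transcription factors carrying a GST fusion were produced in yeast, bound to glutathione beads, tagged with DNA barcodes and pooled together with a tag-only sample. Each pool was held with 200 nmole of a random double-stranded 16-mer DNA library in Tris/NaCl/DTT/glycerol buffer for 30 min at room temperature, then washed, crosslinked in 0.1% formaldehyde, proximity-ligated with BsaI/T4 ligase (1 h, 37 °C), PCR-amplified and sequenced on an Illumina NextSeq500. Binding signal is the read frequency of each hexamer for a given factor divided by its frequency in the tag-only sample.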
# ETV5 = ETV5 (Homo sapiens, UniProt P41161 1-510); conditions: protein: recombinant; tags: N-terminal GST; dsDNA, one strand shown
# ETV5, sequence (P41161 whole entry): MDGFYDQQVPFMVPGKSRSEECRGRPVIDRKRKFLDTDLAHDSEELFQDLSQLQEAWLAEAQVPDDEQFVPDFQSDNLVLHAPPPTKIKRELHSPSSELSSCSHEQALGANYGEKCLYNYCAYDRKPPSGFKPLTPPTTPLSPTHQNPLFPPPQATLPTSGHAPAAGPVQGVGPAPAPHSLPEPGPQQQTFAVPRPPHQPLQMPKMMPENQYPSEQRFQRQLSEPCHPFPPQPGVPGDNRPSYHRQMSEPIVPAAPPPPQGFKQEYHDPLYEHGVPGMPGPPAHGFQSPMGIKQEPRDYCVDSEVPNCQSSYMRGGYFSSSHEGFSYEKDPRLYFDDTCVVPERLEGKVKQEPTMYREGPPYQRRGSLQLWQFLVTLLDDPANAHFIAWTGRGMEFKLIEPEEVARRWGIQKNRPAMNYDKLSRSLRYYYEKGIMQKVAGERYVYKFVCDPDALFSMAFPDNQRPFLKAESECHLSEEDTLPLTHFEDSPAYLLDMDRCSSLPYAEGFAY
# Procedure, shortened: as §1
# HSF1 = HSF1 (Homo sapiens, UniProt Q00613 1-529); conditions: protein: recombinant; tags: N-terminal GST; chain copies: 3; dsDNA, one strand shown
# HSF1, sequence (Q00613 whole entry): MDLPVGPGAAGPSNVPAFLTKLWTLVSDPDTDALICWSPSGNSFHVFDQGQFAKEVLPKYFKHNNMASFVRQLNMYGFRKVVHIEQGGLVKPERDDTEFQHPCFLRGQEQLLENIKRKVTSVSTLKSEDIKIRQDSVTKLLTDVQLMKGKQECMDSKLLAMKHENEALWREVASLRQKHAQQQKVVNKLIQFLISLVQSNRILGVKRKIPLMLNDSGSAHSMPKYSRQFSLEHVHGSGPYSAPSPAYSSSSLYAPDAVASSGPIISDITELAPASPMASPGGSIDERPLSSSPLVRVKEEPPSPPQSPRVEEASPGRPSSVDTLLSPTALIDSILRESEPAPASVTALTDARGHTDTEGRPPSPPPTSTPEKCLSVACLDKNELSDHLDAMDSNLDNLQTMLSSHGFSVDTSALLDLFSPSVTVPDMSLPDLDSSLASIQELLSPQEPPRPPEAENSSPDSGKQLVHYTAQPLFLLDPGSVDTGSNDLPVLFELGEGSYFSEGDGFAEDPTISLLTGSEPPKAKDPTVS
# Procedure, shortened: as §1
# SPIC = molecular target: T2, SPIC (Homo sapiens, UniProt Q8N5J4 1-248); conditions: protein: recombinant; tags: N-terminal GST; dsDNA, one strand shown
# T2 sequence: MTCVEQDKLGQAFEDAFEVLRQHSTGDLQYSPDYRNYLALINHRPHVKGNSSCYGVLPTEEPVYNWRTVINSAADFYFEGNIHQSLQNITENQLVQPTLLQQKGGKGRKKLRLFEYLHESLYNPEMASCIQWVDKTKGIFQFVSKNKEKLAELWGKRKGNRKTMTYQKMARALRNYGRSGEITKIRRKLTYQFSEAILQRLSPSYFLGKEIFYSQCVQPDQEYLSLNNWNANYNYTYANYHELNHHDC
# Procedure, shortened: as §1
# ELF4 = ELF4 (Homo sapiens, UniProt Q99607 1-663); conditions: protein: recombinant; tags: N-terminal GST; dsDNA, one strand shown
# ELF4, sequence (Q99607 whole entry): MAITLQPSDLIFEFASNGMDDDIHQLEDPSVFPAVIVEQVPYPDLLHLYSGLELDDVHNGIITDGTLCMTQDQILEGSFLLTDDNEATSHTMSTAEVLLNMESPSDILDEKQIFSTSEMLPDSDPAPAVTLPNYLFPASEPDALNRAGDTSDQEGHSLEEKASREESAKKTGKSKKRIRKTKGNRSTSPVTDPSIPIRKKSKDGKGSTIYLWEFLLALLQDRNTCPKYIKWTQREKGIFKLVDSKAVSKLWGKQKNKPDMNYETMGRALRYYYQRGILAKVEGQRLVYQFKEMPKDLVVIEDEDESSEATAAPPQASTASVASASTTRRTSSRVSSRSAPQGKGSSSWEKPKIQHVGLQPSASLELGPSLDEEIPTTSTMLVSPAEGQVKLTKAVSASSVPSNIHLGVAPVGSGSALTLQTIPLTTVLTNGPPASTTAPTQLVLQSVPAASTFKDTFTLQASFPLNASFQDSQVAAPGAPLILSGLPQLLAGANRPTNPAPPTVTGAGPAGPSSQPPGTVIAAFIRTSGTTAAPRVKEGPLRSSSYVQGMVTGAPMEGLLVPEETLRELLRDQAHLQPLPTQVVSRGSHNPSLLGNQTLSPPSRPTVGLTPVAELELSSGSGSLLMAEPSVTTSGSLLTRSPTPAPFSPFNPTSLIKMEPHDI
# Procedure, shortened: as §1
# ELK4 = molecular target: T3, ELK4 (Homo sapiens, UniProt P28324-2 1-405); conditions: protein: recombinant; tags: N-terminal GST; dsDNA, one strand shown
# T3 sequence: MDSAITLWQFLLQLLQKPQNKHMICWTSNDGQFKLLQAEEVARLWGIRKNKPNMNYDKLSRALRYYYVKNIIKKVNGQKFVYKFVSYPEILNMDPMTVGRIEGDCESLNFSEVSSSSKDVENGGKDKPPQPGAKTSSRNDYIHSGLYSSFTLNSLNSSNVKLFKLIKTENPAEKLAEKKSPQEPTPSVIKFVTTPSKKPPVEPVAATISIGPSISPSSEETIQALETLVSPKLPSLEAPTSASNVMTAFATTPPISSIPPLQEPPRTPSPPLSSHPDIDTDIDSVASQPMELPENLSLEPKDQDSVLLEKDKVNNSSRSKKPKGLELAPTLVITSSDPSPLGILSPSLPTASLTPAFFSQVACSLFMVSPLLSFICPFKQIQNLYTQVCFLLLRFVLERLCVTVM
# Procedure, shortened: as §1
# ETV2 = molecular target: T4, ETV2 (Homo sapiens, UniProt O00321 1-342); conditions: protein: recombinant; tags: N-terminal GST; dsDNA, one strand shown
# T4 sequence: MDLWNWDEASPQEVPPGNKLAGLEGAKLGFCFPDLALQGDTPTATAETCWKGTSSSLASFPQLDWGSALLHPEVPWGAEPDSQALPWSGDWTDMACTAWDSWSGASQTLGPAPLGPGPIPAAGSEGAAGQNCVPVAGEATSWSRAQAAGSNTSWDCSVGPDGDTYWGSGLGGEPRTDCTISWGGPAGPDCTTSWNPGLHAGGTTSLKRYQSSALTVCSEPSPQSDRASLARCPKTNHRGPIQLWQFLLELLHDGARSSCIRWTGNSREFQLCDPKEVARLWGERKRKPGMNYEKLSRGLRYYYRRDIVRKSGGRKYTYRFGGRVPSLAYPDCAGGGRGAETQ
# Procedure, shortened: as §1
# ELF3 = molecular target: T5, ELF3 (Homo sapiens, UniProt P78545 1-371); conditions: protein: recombinant; tags: N-terminal GST; dsDNA, one strand shown
# T5 sequence: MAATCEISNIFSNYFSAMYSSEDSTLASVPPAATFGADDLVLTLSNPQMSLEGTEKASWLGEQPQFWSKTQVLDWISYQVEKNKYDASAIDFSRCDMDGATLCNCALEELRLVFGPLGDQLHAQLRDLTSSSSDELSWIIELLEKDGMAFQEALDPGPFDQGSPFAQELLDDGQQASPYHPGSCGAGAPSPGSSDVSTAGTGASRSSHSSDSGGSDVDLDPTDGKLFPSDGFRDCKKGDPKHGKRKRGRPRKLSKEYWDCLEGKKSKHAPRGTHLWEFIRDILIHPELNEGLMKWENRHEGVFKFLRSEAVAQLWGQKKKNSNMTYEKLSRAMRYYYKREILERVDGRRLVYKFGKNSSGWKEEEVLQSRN
# Procedure, shortened: as §1
# CRX = CRX (Homo sapiens, UniProt O43186 1-299); conditions: protein: recombinant; tags: N-terminal GST; dsDNA, one strand shown
# CRX, sequence (O43186 whole entry): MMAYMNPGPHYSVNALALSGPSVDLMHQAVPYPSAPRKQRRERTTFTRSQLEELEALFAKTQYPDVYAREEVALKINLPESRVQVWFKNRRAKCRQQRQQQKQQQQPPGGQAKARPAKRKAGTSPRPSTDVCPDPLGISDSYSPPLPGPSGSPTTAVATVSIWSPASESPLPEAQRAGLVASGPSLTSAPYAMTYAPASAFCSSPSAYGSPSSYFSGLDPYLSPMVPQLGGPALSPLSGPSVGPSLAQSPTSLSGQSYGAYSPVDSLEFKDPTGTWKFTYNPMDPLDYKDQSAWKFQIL
# Procedure, shortened: as §1
# ETV1 = ETV1 (Homo sapiens, UniProt P50549 1-477); conditions: protein: recombinant; tags: N-terminal GST; dsDNA, one strand shown
# ETV1, sequence (P50549 whole entry): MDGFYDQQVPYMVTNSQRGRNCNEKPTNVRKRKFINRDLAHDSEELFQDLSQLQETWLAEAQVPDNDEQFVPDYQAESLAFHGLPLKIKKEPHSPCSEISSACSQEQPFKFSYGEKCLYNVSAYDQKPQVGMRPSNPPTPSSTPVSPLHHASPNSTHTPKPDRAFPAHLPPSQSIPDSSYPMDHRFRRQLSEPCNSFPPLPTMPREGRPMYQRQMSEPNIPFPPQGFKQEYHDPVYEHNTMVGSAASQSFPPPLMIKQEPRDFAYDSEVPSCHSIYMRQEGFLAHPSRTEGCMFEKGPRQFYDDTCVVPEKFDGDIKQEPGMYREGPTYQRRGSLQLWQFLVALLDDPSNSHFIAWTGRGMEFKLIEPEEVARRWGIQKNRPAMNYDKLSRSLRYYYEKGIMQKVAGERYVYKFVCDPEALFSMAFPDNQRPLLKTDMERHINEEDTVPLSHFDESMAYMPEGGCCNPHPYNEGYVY
# Procedure, shortened: as §1
Sequence,binding signal (FEV),binding signal (ETV5),binding signal (HSF1),binding signal (SPIC),binding signal (ELF4),binding signal (ELK4),binding signal (ETV2),binding signal (ELF3),binding signal (CRX),binding signal (ETV1)
AAAATA,"1.15 fold enrichment (6-mer frequency, TF over GST control)","1.17 fold enrichment (6-mer frequency, TF over GST control)","1.34 fold enrichment (6-mer frequency, TF over GST control)","1.16 fold enrichment (6-mer frequency, TF over GST control)","1.17 fold enrichment (6-mer frequency, TF over GST control)","1.19 fold enrichment (6-mer frequency, TF over GST control)","1.21 fold enrichment (6-mer frequency, TF over GST control)","1.06 fold enrichment (6-mer frequency, TF over GST control)","1.35 fold enrichment (6-mer frequency, TF over GST control)","1.1 fold enrichment (6-mer frequency, TF over GST control)"
CTTTTT,"1.35 fold enrichment (6-mer frequency, TF over GST control)","1.28 fold enrichment (6-mer frequency, TF over GST control)","1.23 fold enrichment (6-mer frequency, TF over GST control)","1.34 fold enrichment (6-mer frequency, TF over GST control)","1.43 fold enrichment (6-mer frequency, TF over GST control)","1.24 fold enrichment (6-mer frequency, TF over GST control)","1.28 fold enrichment (6-mer frequency, TF over GST control)","1.58 fold enrichment (6-mer frequency, TF over GST control)","1.25 fold enrichment (6-mer frequency, TF over GST control)","1.32 fold enrichment (6-mer frequency, TF over GST control)"
CGATTC,"1.06 fold enrichment (6-mer frequency, TF over GST control)","1.19 fold enrichment (6-mer frequency, TF over GST control)","1.35 fold enrichment (6-mer frequency, TF over GST control)","1.18 fold enrichment (6-mer frequency, TF over GST control)","1.24 fold enrichment (6-mer frequency, TF over GST control)","1.28 fold enrichment (6-mer frequency, TF over GST control)","1.06 fold enrichment (6-mer frequency, TF over GST control)","1.22 fold enrichment (6-mer frequency, TF over GST control)","1.09 fold enrichment (6-mer frequency, TF over GST control)","1.25 fold enrichment (6-mer frequency, TF over GST control)"
